Measured values reported in PubChem BioAssay AID588458 (Sanford-Burnham Center for Chemical Genomics, 2011).
In all, about 360,000 compounds went through this assay and about 3,000 (0.83%) were called active. Shown is part of a subset that was picked to be rich in actives. Unmarked numbers belong to inactive results. Rule as the data show it: active = inhibition above about 50%; inactive = the rest.

target: DNA (cytosine-5)-methyltransferase 1 (Homo sapiens) (UniProt P26358); test: inhibition of DNA methyltransferase DNMT1 – biochemical, molecular beacon, fluorescence, HinP1I cleavage, uHTS, primary screen (AID 588458); details: at 10 µM, active compounds read high
Sequence (P26358 504-1616 limits assumed): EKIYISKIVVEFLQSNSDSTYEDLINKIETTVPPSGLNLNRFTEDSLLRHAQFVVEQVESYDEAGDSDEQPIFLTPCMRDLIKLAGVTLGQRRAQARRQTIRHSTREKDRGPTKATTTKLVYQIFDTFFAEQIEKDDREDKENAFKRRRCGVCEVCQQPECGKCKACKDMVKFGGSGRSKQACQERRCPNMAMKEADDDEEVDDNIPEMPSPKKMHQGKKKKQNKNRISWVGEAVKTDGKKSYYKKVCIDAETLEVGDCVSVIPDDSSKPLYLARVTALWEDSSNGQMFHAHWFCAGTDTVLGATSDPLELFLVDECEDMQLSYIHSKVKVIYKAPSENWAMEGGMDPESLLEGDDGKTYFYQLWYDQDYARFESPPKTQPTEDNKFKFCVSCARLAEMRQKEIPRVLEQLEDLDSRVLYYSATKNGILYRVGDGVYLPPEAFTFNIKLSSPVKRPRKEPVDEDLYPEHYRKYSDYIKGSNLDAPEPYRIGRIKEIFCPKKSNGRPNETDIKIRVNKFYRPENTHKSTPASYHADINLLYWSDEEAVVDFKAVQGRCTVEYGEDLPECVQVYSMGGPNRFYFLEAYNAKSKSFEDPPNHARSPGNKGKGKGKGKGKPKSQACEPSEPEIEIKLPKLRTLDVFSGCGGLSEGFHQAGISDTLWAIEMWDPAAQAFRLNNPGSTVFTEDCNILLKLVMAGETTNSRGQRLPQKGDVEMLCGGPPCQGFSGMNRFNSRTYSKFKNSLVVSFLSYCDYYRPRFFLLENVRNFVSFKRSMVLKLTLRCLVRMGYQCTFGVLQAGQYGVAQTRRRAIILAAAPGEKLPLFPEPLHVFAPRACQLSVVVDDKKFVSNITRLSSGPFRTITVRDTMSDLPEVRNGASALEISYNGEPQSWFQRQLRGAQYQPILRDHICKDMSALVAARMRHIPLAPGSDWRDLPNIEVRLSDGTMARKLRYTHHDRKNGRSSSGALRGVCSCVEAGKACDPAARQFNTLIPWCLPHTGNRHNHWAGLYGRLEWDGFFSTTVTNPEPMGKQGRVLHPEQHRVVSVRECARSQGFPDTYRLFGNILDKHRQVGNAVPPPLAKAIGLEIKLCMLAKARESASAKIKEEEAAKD

SMILES | inhibition (reported as % activation of signal)
N#Cc1ccccc1CN1C(=O)S/C(=C/c2cccn2-c2cccc(C(=O)O)c2)C1=O | 102% (active)
O=C(CN1CCOCC1)N/N=C/c1ccc(-c2ccc(Br)cc2)o1 | -2.15%
COc1ccc(C2=NOC3(CC(=O)N(c4ccc(Cl)cc4)C3=O)C2)c(OC)c1 (stereo not given) | -6.34%
CCCn1nc(C(=O)NNC(=O)CCOc2ccccc2OCC)c2ccccc2c1=O | 0.9%
COC(=O)CCCCC1=CCC2C(=O)C=C(O)C2C1 (stereo not given) | 92.7% (active)
O=C(Nc1ccc(N2CCN(C(=O)C3CC3)CC2)cc1)c1cccs1 | -1.58%
O=C1COc2ccc(NC(=O)N3CCN(c4ccc(F)cc4)CC3)cc2N1 | -6.06%
CC1(C(=O)NS(=O)(=O)c2ccccc2)CCN1C(=O)c1ccccc1 (stereo not given) | -2.49%
Cc1ccc(C(=O)NNC(=O)CSc2nnc3ccccn23)cc1 | -3.3%
COC(=O)/C=C\C(=O)Nc1cccc([N+](=O)[O-])c1 | 1.93%
N#CCC(=O)Nc1ccc(C(=O)OCC(=O)Nc2sc3c(c2C#N)CCCC3)cc1 | -11.8%
COc1cc(NS(=O)(=O)c2ccc(N/C=C(\C=O)c3nc4cc(Cl)ccc4o3)cc2)nc(OC)n1 | -2.63%
CCOC(=O)C1=CCC(c2ccc(F)cc2)N(S(=O)(=O)c2ccc(C)cc2)C1 (stereo not given) | 6.68%
O=C(CN1CCCSc2ccccc21)N1CCN(S(=O)(=O)c2ccccc2)CC1 | -0.81%
COc1cc(C2C3=C(CCCC3=O)OC3=C2C(=O)CCC3)ccc1OCC(=O)Nc1ccccc1 | -1.83%
O=C(NNc1ccccn1)c1ccc(Cl)nc1 | 80.7% (active)
CC(=O)N/C(=C/c1ccc(OC(F)F)cc1)C(=O)O | -1.65%
Cc1ccc(-n2c(=O)cc(N3CCN(Cc4ccccc4)CC3)[nH]c2=O)cc1 | -5.41%
CC(c1nnc(SCC(=O)Nc2sccc2C#N)n1-c1ccc(Cl)cc1)N(C)C (stereo not given) | -2.07%
N#Cc1cc([N+](=O)[O-])ccc1NCC1CCCO1 (stereo not given) | 0.79%
CC(=O)N/C(=N/c1nc(C)cc(C)n1)Nc1ccc(F)cc1F | 0.05%
O=C(COC(=O)c1ccccc1O)NCc1ccco1 | 50%
O=C(O)c1cc(S(=O)(=O)N2CCCCCC2)c(Cl)cc1Cl | 0.43%
Cc1cc(O)c(C(=O)/C=C/c2c(F)c(F)c(F)c(F)c2F)c(=O)o1 | 59.4% (active)
CNc1ccc(SC#N)cc1 | -16.1%

SMILES | inhibition (reported as % activation of signal)
CC/C=C/C(=O)N1CC2(CC(c3cccc(NC(=O)CC)c3)=NO2)C[C@H]1C(N)=O (stereo not given in full) | 5.63%
O=C(COC(=O)c1cc(=O)[nH]c2ccccc12)Nc1nc(-c2cccc(Br)c2)cs1 | -21.4%
CCOc1ccc(C(=O)Nc2cc(Cl)ccc2-n2cncn2)cc1OC | 0.02%
O=C1/C(=C\c2ccc([N+](=O)[O-])cc2)CS(=O)(=O)C/C1=C/c1ccc([N+](=O)[O-])cc1 | 101% (active)
Cc1cccc(C(=O)N2CCC(c3nc4ccccc4s3)CC2)c1 | -3.99%
O=C(Nc1nnc(SCc2ccccc2Cl)s1)c1cccc([N+](=O)[O-])c1 | -4.99%
COC(=O)COc1ccc2c(c1C)O/C(=C\c1ccco1)C2=O | -2.61%
O=C(NCc1ccncc1)c1ccc(NS(=O)(=O)c2cccc([N+](=O)[O-])c2)cc1 | -0.75%
Cc1ccc(-n2c(SCC(=O)N3CCC(C(=O)O)CC3)nc3ccccc3c2=O)cc1C | -1.54%
CCCCc1ccc(S(=O)(=O)NC(=O)C2(C)CCN2C(=O)c2ccccc2)cc1 (stereo not given) | -0.05%
CCN1C(=O)c2cccc3c(S(=O)(=O)Nc4ccccc4O)ccc1c23 | -3.81%
Cc1noc(C)c1COC(=O)COc1ccc(-c2ccccc2)cc1 | -6.7%
CC1CCN(C(=O)CCc2nnc3ccc(NCc4ccco4)nn23)CC1 | -2.17%
Cc1cccc(NC(=S)N2CCC(c3nc4ccccc4s3)CC2)c1 | -5.14%
CCOC(=O)C1CCCN(C(=O)c2ccc(C)c(F)c2)CC1 (stereo not given) | 1.76%
COc1ccc(Cl)cc1NC(=O)CCS(=O)(=O)c1ccc(Br)cc1 | 94.1% (active)
CC(=O)Nc1ccc(NC(=O)C2CCCN2S(=O)(=O)c2cccc(C(F)(F)F)c2)cc1 (stereo not given) | -0.75%
COCCNC(=O)CSc1nc(N)c(NC(=O)c2ccco2)c(=O)[nH]1 | 4.39%
CN(C(=O)COC(=O)c1cc(-c2ccco2)nc2ccccc12)C1CCS(=O)(=O)C1 (stereo not given) | 92.3% (active)
Cc1cc(NC(=O)CN2C(=O)NC(CC(C)C)C2=O)no1 (stereo not given) | 3.08%
COc1ccc(S(=O)(=O)N2CCN(C(C)C(=O)Nc3ccc(C(C)C)cc3)CC2)cc1 (stereo not given) | 2.17%
CCCNC(=O)C(=O)Nc1cc2c3c(c1)CCC(=O)N3CCC2 | -0.17%
Nc1nnn(CC(=O)N/N=C/c2ccccc2)n1 | 0.13%
CC(C)C(NC(=O)c1c(F)cccc1F)C(=O)NCc1ccncc1 (stereo not given) | 1.21%
O=C(Nc1nc(-c2ccco2)c(-c2ccco2)s1)c1ccco1 | 80.6% (active)

SMILES | inhibition (reported as % activation of signal)
CCCCN(C=O)c1c(CC)nc2c(OCCC3CCCCC3)cccn12 | -6.04%
CCCn1nc(C(=O)OCc2nc(N)nc(Nc3ccccc3C)n2)c2ccccc2c1=O | -3.44%
Cc1ccc(C)c(-c2nnc(NC(=O)CS(=O)(=O)c3ccccc3)o2)c1 | 2.2%
CCc1ccc(NC(=O)CS(=O)CC(=O)NCCCc2ccccc2)cc1 (stereo not given) | 58.9% (active)
Cc1ccc(S(=O)(=O)N2CCN=C2SCc2c(F)cccc2Cl)cc1 | -1.13%
O=C1CCCC(O)=C1C=NCCc1ccccc1 | 60.8% (active)
CC(C)CC(CCc1ccccc1)OS(N)(=O)=O (stereo not given) | 4.1%
CCOC(=O)c1c(-c2cccc(N)c2)cn2ccccc12 | 2.56%
NC(CSC1(c2ccccc2)c2ccccc2-c2ccccc21)C(=O)O (stereo not given) | 38.3%
CC(C)(C)OC(=O)C[C@@H]1C/C=C\C[C@@H](CC(=O)N[C@@H](CO)Cc2ccccc2)C(=O)N2CCC[C@H]2COC1=O | 1.28%
Oc1c(C(c2ccco2)N2CCC3(CC2)OCCO3)sc2ncnn12 (stereo not given) | 84.4% (active)
COCCCC1CCN(C(=O)C2CCC(=O)N(C3CCCCCC3)C2)CC1 (stereo not given) | -2.02%
COCCNC(=O)CN(Cc1ccco1)C(=O)CCC(=O)Nc1nccs1 | 0.73%
NC1=CC(=O)C(=O)c2cccnc21 | 100% (active)
CCN1CCN(C(=O)N[C@@H](C(=O)N[C@@H]2C(=O)N3C(C(=O)O)=C(CSc4nnnn4C)CS[C@H]23)c2ccc(O)cc2)C(=O)C1=O | 1.74%
CCc1ccc(OC2(C)CCN(CCOc3ccc(C)cc3)C2)cc1 (stereo not given) | 1.94%
O=S(=O)(Nc1ccc2[nH]ncc2c1)c1ccccc1Cl | -2.94%
Cc1ccc(S(=O)(=O)CCC(=O)OCC(=O)NCCc2ccc(S(N)(=O)=O)cc2)cc1 | -1.16%
CN(Cc1ccccc1)C(=O)COC(=O)c1ccccc1Nc1ccccc1 | -16.6%
Cc1ccccc1NC(=O)CN1C(=O)N/C(=C\c2cccn2-c2cccc(C(=O)O)c2)C1=O | 92.6% (active)
NC(CSC(c1ccccc1)(c1ccccc1)c1ccc(-c2ccccc2)cc1)C(=O)O (stereo not given) | 89% (active)
CCn1ccnc1CNC(=O)CC1C(=O)NCCN1Cc1ccc(F)cc1Cl (stereo not given) | -0.81%
CSc1ccc(CNC(=O)c2ccc(NC(=O)C3=CSCCO3)cc2)cc1 | 62.1% (active)
Cc1ccc(NC(=O)c2cnc(SCC(=O)NCC3CCCO3)n(C)c2=O)cc1 (stereo not given) | -0.68%
Cc1ccc2cc(C)c(N3CCC(C)CC3)nc2c1 | 80.8% (active)
